From PubChem BioAssay (EPA / NIEHS)
Values joined by “and” are separate entries in the source; they are usually repeats but may differ in a detail not shown here. Equal values may be shown once. Where a structure was tested more than once in an assay, its records may differ in their call. Active and inactive are the calls of the source. Rule for the calls: active = hit-call score of the fitted dose curve at least 0.9, where 1 is the maximum; inactive = score below 0.9.

Read-out: Monocyte Chemoattractant Protein-1 (MCP1), CCL2 (gene 6347)
Test: BSK_BF4T_MCP1: BioMAP Diversity Plus: BF4T Assay for Monocyte Chemoattractant Protein-1 (MCP1) Biomarker Activity (AID 2284259)
Conditions: primary human bronchial epithelial cells with fibroblasts
Description: BSK_BF4T is a cell-based, multiplexed-readout assay that uses bronchial epithelial cells and dermal fibroblasts, a human vascular primary cell, with measurements taken at 24 hours after chemical dosing in a microplate: 96-well plate.BSK_BF4T_MCP1 is an assay component measured in the BSK_BF4T assay. It measures MCP-1 antibody related to regulation of gene expression using ELISA technology.Data from the assay component BSK_BF4T_MCP1 was analyzed at the endpoint, BSK_BF4T_MCP1, in the positive analysis fitting direction relative to DMSO as the negative control and baseline of activity. Using a type of binding reporter, gain or loss-of-signal activity can be used to understand protein changes. To generalize the intended target to other relatable targets, this assay endpoint is annotated to the 'cytokine' intended target family, where the subfamily is 'chemotactic factor'.
The levels of cell surface (or secreted, indicated by the prefix "s") biomarker endpoints were measured by ELISA. Overt cytotoxicity to cells in confluent adherent cultures (all systems other than the BT system) was assessed by measuring total protein levels using sulforhodamine B (SRB) staining in parallel cultures at the time of biomarker measurements, indicated as SRB endpoints. For proliferation assays for adherent cell types, individual cell types are cultured at sub-confluence and relative cell numbers quantified by SRB staining at time points optimized for each system (48 h: 3C and CASM3C systems; 72 h: BT and HDF3CGF systems; 96 h: SAg system). SRB was performed by staining cells with 0.1% SRB after fixation with 10% TCA and reading wells at 560 nm.Viability and proliferation of PBMC (T cells) was quantified by Alamar Blue reduction for the SAg and BT systems. For PBMC viability (referred to as PBMC Cytotoxicity within the assay endpoint names), cells were plated (75,000/well in a 96-well plate) and then chemical samples added for 1 h before addition of activators, SEB and TSST-1 (20 ng/mL final concentration each). Cells were incubated for 90 h. Then, Alamar Blue (20 uL/well) (Invitrogen, Cat DAL1100) was added for 6 h, and the plates were read with a fluorescence microplate reader at 546/580 nm (excitation/emission). For PBMC proliferation, cells were plated and activated as above but incubated for only 16 h prior to addition of Alamar Blue. Plates were read after 6 h.

SMILES | outcome | AC50
NCC(F)(F)C(F)(F)C(F)(F)C(F)(F)C(F)(F)C(F)(F)C(F)(F)C(F)(F)F | inactive | –
OCC(O)CC(F)(F)C(F)(F)C(F)(F)C(F)(F)F (stereo not given) | inactive | 263 nM (active)
O=S(=O)(Cl)C(F)(F)C(F)(F)C(F)(F)C(F)(F)C(F)(F)C(F)(F)C(F)(F)C(F)(F)F | – | 46.5 µM (active) and 43.3 µM (active)
OCC(O)CC(F)(F)C(F)(F)C(F)(F)C(F)(F)C(F)(F)C(F)(F)C(F)(F)C(F)(F)F (stereo not given) | inactive | –
OCCCC(F)(F)C(F)(F)C(F)(F)C(F)(F)C(F)(F)C(F)(F)C(F)(F)C(F)(F)F | – | 21.6 µM (active) and 18 µM (active)
OCC(F)(F)C(F)(F)C(F)(F)C(F)(F)C(F)(F)C(F)(F)CO | inactive | –
NC(=O)C(F)(F)C(F)(F)C(F)(F)C(F)(F)C(N)=O | inactive | –
OCC(F)(F)C(F)(F)C(F)(F)C(F)(F)C(F)(F)C(F)(F)C(F)(F)C(F)(F)CO | – | 16.7 µM (active) and 9.07 µM (active)
NC(=O)C(F)(F)C(F)(F)C(F)(F)C(F)(F)C(F)(F)C(F)(F)C(F)(F)F | inactive | –
O=C(F)C1(F)C(F)(F)C(F)(F)C(F)(F)C(F)(F)C1(F)F | inactive | –
O=C(O)C(F)(F)C(F)(F)C(F)(F)C(=O)O | inactive | –
CN(C(=O)C(F)(F)C(F)(F)C(F)(F)F)[Si](C)(C)C | inactive | –
NS(=O)(=O)C(F)(F)C(F)(F)C(F)(F)C(F)(F)C(F)(F)C(F)(F)F | inactive | 7990 nM (active)
O=C(O)CCC(F)(F)C(F)(F)C(F)(F)F | inactive | –
O=C(Cl)C(F)(F)C(F)(F)C(F)(F)C(F)(F)C(F)(F)C(F)(F)C(F)(F)F | inactive | –
O=C(Cl)C(F)(F)C(F)(F)C(F)(F)C(F)(F)C(F)(F)C(F)(F)F | inactive | –
COC(F)(C(F)F)C(F)(F)F (stereo not given) | inactive | –
O=C(O)C(F)(F)OC(F)(F)C(F)(F)OC(F)(F)C(F)(F)OC(F)(F)F | inactive | –

SMILES | outcome | AC50
O=C(O)CCC(F)(F)C(F)(F)C(F)(F)C(F)(F)C(F)(F)C(F)(F)C(F)(F)F | inactive | 949 nM (active)
C=CC(=O)OCC(F)(F)C(F)(F)C(F)(F)C(F)(F)C(F)(F)C(F)(F)C(F)(F)C(F)F | inactive | –
NC(=O)C(F)(F)C(F)(F)C(F)(F)F | inactive | –
C=CC(=O)OCCC(F)(F)C(F)(F)C(F)(F)C(F)(F)F | inactive | –
NC(O)(C(F)(F)F)C(F)(F)F | inactive | –
O=C(O)C(F)(F)C(F)(F)C(F)(F)OC(F)(C(F)(F)F)C(F)(F)F | inactive | 5770 nM (active)
C=CC(=O)OCC(F)(F)C(F)(F)C(F)(F)COC(=O)C=C | – | 15.3 µM (active) and 11.7 µM (active)
C[Si](Cl)(Cl)CCC(F)(F)C(F)(F)C(F)(F)C(F)(F)C(F)(F)C(F)(F)F | inactive | –
O=C(O)C(F)(F)C(F)(F)C(F)(F)OC(F)(F)F | inactive | –
FC(F)(F)C(F)(F)C(F)(F)CC1CO1 (stereo not given) | inactive | –
O=C(O)C(F)(F)C(F)(F)C(F)(F)C(F)(F)C(F)(F)C(F)(F)C(F)F | inactive | –
CNS(=O)(=O)C(F)(F)C(F)(F)C(F)(F)C(F)(F)C(F)(F)C(F)(F)C(F)(F)C(F)(F)F | inactive | –
O=S(=O)(O)CCC(F)(F)C(F)(F)C(F)(F)C(F)(F)F | inactive | –
O=S(=O)(OCC(F)(F)F)C(F)(F)C(F)(F)C(F)(F)C(F)(F)F | inactive | –
OC(O)C(F)(F)C(F)(F)F | inactive | –
CCN(CCO)S(=O)(=O)C(F)(F)C(F)(F)C(F)(F)C(F)(F)C(F)(F)C(F)(F)C(F)(F)C(F)(F)F | inactive | –
FC(F)(F)C(F)(F)C(F)(F)C(F)(F)C(F)(F)C(F)(F)C(F)(F)CCI | inactive | –
OCCCCC(F)(F)C(F)(F)C(F)(F)C(F)(F)F | inactive | –
